In PubChem BioAssay (NCI) one finds growth data, which are given here for 13 compounds.

About 83,000 compounds went through this panel and 20% of them were active in at least one assay; those are over-represented in the sample as a whole.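 Single-dose data. Exposure time 48 hours. Values below 10 considered active.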 Unmarked numbers belong to inactive results. Active and inactive are the calls of the source.

Common to all, as to test: NCI-60 one-dose screen, 48 h (100 = growth as untreated, 0 = no growth, -100 = all killed)
What all share (settings): 10 µM unless noted

Experiment [1] deals with NCI-H23 lung.
Experiment [2] has as its system NCI-H226 lung.
The test system of experiment [3] is NCI-H322M lung.
The test system of experiment [4] is HOP-62 NSCLC.
The test system of experiment [5] is NCI-H460 lung.
Experiment [6] deals with HOP-92 NSCLC.
The test system of experiment [7] is NCI-H522 lung.
Experiment [8] has as its system A549/ATCC NSCLC.
Experiment [9] has as its system 786-0 renal.
The subject of experiment [10] is COLO 205 colon.
Experiment [11] relates to DU-145 prostate.
Experiment [12] relates to K-562 leukemia.
Experiment [13] has as its system MALME-3M melanoma.
Experiment [14] relates to MDA-MB-231 breast.
In experiment [15] the test system is RXF 393 renal.
The subject of experiment [16] is SF-268 CNS.
Experiment [17] relates to SF-295 CNS.
Experiment [18] has as its system SF-539 CNS.
Experiment [19] concerns UACC-257 melanoma.
In experiment [20] the test system is M14 melanoma.

In the case of `CC(C)(C)n1cc(-c2ccnc(NCCNS(=O)(=O)c3ccc(C(F)(F)F)cc3)c2)c(-c2cccc(O)c2)n1`, the growth in experiment [1] was 55.8%; in experiment [2], 67.2%; in experiment [3] it was 74.9%; in [4], 71.5%; in experiment [5] it was 21.2%; in experiment [6] it was 35.4%. The growth was 49% in experiment [7]; 41.1% in experiment [8]; 33.9% in experiment [9]; -33.8% (active) in [10]; 75.7% in experiment [11]; 7.42% (active) in experiment [12]. The growth in experiment [13] is 42.3%; in experiment [14], 46%; in experiment [15], 37%; in [16], 56.6%; in experiment [17], 44.3%; in experiment [18], 54%. Also, the growth was 47.2% in experiment [19] and 44.7% in experiment [20].

Regarding `C=C1c2nc3ccccc3n2C=C(c2ccc(Cl)cc2)N1Cc1ccccc1`, the growth is 73.4% in experiment [1]; 76.9% in [2]; 96% in [3]; 106% in experiment [4]; 88.2% in experiment [5]; 73.6% in experiment [6]. The growth was 66.3% in experiment [7]; 70.6% in experiment [8]; 89.5% in experiment [9]; 105% in experiment [10]; 103% in [11]; 59.1% in [12]. For the same compound, the growth in [13] is 94.5%; in experiment [14], 85.4%; in experiment [15], 65.7%; in [16], 90.3%; in experiment [17], 89.8%; in experiment [18], 96.4%. Moreover, the results for the growth in experiment [19] and in experiment [20] were 75.4% and 85.2%, respectively.

With `COc1cc(C(=O)/C=C/c2ccc3nc(-c4cc(F)cc(F)c4)sc3c2)cc(OC)c1OC`, the growth in experiment [1] is 99.3%; in [2], 120%; in [3], 93%; in experiment [4], 92.3%; in [5], 110%; in [6], 83.4%. Moreover, the growth in [7] is 97.4%; in experiment [8], 94.2%; in [9] it was 93.4%; in [10] it was 115%; in experiment [11] it was 112%; in experiment [12], 100%. Further, the growth is 86.6% in [13]; 84.2% in experiment [14]; 110% in experiment [15]; 97.3% in experiment [16]; 94.2% in experiment [17]; 92.4% in [18]. The growth in experiment [19] is 103%; in experiment [20], 97.1%.

As to `ClC(Cl)c1nc(-c2cccnc2)n2nc(-c3ccccc3)cc2n1`, the growth was -39.3% (active) in experiment [1]; 66.2% in experiment [2]; 46.2% in [3]; 5.17% (active) in experiment [4]; -32.5% (active) in experiment [5]; -0.78% (active) in experiment [6]. Besides, the growth is -20.3% (active) in experiment [7]; -16.8% (active) in [8]; 82.3% in experiment [9]; -52.6% (active) in experiment [10]; -21.7% (active) in experiment [11]; 6.07% (active) in experiment [12]. The growth in experiment [13] is -4.43% (active); in experiment [14], 17.3%; in experiment [15], -51% (active); in experiment [16], 23%; in experiment [17], 0.57% (active); in experiment [18] it was 60.8%. For the same compound, the growth in [19] was 96.4%; in experiment [20], 71%.

As to `CN1CCN(CCCOc2ccc3nc(Nc4ccc(Cl)c(C(F)(F)F)c4)ccc3c2)CC1`, the growth in experiment [1] is 67.3%; in experiment [2], 88.9%; in [3], 53.6%; in experiment [4], 57.8%; in experiment [5], 44.4%; in experiment [6], 43%. The growth is 90.2% in experiment [7]; 55.3% in [8]; 68.6% in experiment [9]; -40.7% (active) in [10]; 54.1% in [11]; -28.2% (active) in experiment [12]. Further, the growth in experiment [13] is 55.9%; in [14], -12.9% (active); in experiment [15], 58.8%; in experiment [16], 59.7%; in experiment [17] it was 56%; in [18], 47%. Besides, in [20], the growth was -11.6% (active).

For the compound `Cc1cc(N/N=C/c2nc(-c3ccc(Br)cc3)oc2C)c2cc(Cl)ccc2n1`, the growth in [1] was 101%; in experiment [2] it was 84.7%; in [3] it was 91.9%; in experiment [4] it was 107%; in experiment [5], 12.8%; in experiment [6], 72%. Further, the growth in experiment [7] was 76.5%; in [8], 65.5%; in experiment [9], 34.1%; in experiment [10], 104%; in experiment [11], 60.7%; in [12], -17.6% (active). The growth in experiment [13] was 55.6%; in [14], 67.2%; in experiment [15], 85.5%; in [16], 80%; in experiment [17] it was 101%; in [18], 98.5%. The growth in experiment [19] was 95.6%; in [20], 40.8%.

In the case of `CC(C)(C)N1CCC1C(N)=O` (stereo not drawn), the growth is 86% in experiment [1]; 118% in [2]; 125% in [3]; 96.8% in experiment [4]; 104% in [5]; 100% in experiment [6]. Besides, the growth in experiment [7] was 172%; in [8], 99%; in [9], 29.6%; in experiment [10], 106%; in experiment [11], 108%; in experiment [12], 97.7%. For the same compound, the growth in [13] is 90.3%; in [14] it was 112%; in experiment [15] it was 103%; in [16], 102%; in [17], 106%; in experiment [18], 97.7%. Also, the figures for the growth in [19] and in experiment [20] were 96% and 78.6%, respectively.

With `COc1ccc(/C=C2\N=C(c3ccccc3)N(C(=O)c3ccccc3O)NC2=O)cc1`, the growth in experiment [1] is 89.7%; in experiment [2] it was 101%; in experiment [3], 105%; in [4], 99.1%; in experiment [5], 98.7%; in experiment [6], 75.5%. The growth in experiment [7] is 100%; in experiment [8], 97.3%; in experiment [9] it was 89.8%; in [10], 112%; in [11], 110%; in experiment [12], 86.5%. Besides, the growth in experiment [13] was 89.9%; in experiment [14], 84.6%; in experiment [15], 105%; in experiment [16], 108%; in [17], 92.9%; in experiment [18] it was 95.3%. Further, the values for the growth in experiment [19] and in experiment [20] were 110% and 98.8%, respectively.

Take `C=C1C(=O)O[C@H]2[C@H]1CC/C(Cn1cc(-c3cccc(Cl)c3)nn1)=C\CC[C@@]1(C)O[C@@H]21`: the growth in experiment [1] was -35% (active); in experiment [2], -57.9% (active); in [3], 66.2%; in experiment [4], -38.4% (active); in [5], 16.6%; in experiment [6], -73.2% (active). In addition, the growth in [7] was -74.4% (active); in experiment [8] it was 31%; in [9] it was -83.9% (active); in [10] it was -79.5% (active); in experiment [11] it was -99.4% (active); in [12], 0.665% (active). Moreover, the growth in [13] is -77.3% (active); in experiment [14], -54.1% (active); in experiment [15], -88.4% (active); in experiment [16], -47.9% (active); in [17] it was 72.4%; in [18], -76.7% (active). The growth in [20] is -56.4% (active).

With `C=C1CCC2C(C)(CO)C(O)CCC2(C)C1C/C=C1/C(=O)OCC1O/C=C/c1ccccc1` (stereo not drawn), the growth was 87.7% in experiment [1]; 83.7% in [2]; 94.7% in experiment [3]; 104% in experiment [4]; 75.2% in [5]; 76.1% in experiment [6]. The growth in experiment [7] is 60.3%; in [8], 71.8%; in experiment [9], 93.1%; in [10], 101%; in experiment [11] it was 82.8%; in experiment [12] it was 22.9%. Further, the growth in [13] is 105%; in [14] it was 95.6%; in [15], 81.2%; in experiment [16] it was 96.7%; in experiment [17], 92.7%; in experiment [18], 96.9%. For the same compound, the growth in experiment [19] was 83.6%; in experiment [20], 86.1%.

As to `CCOC(=O)/C(C#N)=C1/C(=O)Nc2ccccc21`, the growth is 108% in experiment [1]; 116% in [2]; 127% in experiment [3]; 104% in [4]; 120% in experiment [5]; 110% in experiment [6]. The growth in [7] is 183%; in experiment [8], 112%; in experiment [9] it was 124%; in [10], 118%; in [11], 123%; in experiment [12], 132%. Besides, the growth in [13] was 108%; in experiment [14], 116%; in experiment [15] it was 117%; in [16] it was 122%; in experiment [17], 113%; in experiment [18], 99.7%. The growth is 123% in [19] and 94.6% in experiment [20].

With `C=C1C(=O)O[C@@H]2[C@@H]3O[C@@](C)(CC/C=C(\C)CCC[C@@H]2C)[C@H](O)C[C@@H]13`, the growth was 81.6% in experiment [1]; 65.7% in experiment [2]; 97.3% in experiment [3]; 81.2% in [4]; 89.8% in experiment [5]; 1.79% (active) in experiment [6]. Besides, the growth in experiment [7] was -16.5% (active); in experiment [8], 95.3%; in experiment [9], 79.1%; in experiment [10] it was 47.1%; in experiment [11], 50.1%; in experiment [12] it was 18.6%. In addition, the growth is 55.2% in experiment [13]; 68.2% in [14]; 27% in experiment [15]; 67.9% in experiment [16]; 81.8% in experiment [17]; 58.3% in experiment [18]. The growth in experiment [19] is 67.9%; in experiment [20] it was -1.2% (active).

For the compound `Cc1ccc(S(=O)(=O)c2nc(-c3ccccc3)oc2S(C)(=O)=O)cc1`, the growth is 76.3% in [1]; 90.5% in experiment [2]; 106% in experiment [3]; 80.7% in experiment [4]; 80% in [5]; -27.4% (active) in experiment [6]. Besides, the growth in experiment [7] was -84.4% (active); in experiment [8], 85.6%; in [9] it was -16.5% (active); in experiment [10] it was -76.6% (active); in [11] it was 30.4%; in experiment [12], 2.49% (active). For the same compound, the growth in experiment [13] is -77.8% (active); in experiment [14], 13.6%; in [15] it was 10.4%; in experiment [16], 68.6%; in experiment [17] it was 89.4%; in experiment [18] it was -23.1% (active). Moreover, the growth in experiment [19] is 74.8%; in experiment [20], 17.8%.
